Only some compounds are listed: those with a hit (about 4.7% of all), similar ones and a draw of the others.
TRHR agonist: agonists of human TRH receptor. TRHR cells, calcium flux fluo-8, FDSS agonist mode. P34981. activation, % at 2 µM. hit rate 0.18% among 360,000; note: 0% is about no effect
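In this calcium-flux screen, cells bearing human TRHR are dye-loaded with fluo-8, baselined for 10 cycles, then exposed to library compounds; positive kinetic calcium responses during the agonist phase mark hits, with TRH as control.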
D1 antag: blocks dopamine activation of the human D1 receptor; P21728; HEK293 TREx D1 cells, calcium flux, dopamine EC80; active compounds read low; activity change, negative = inhibition, % at 10 µM; hit rate 3.2% among 360,000; AID 504652; in the data active = activity change below about -30%; note: % is set by controls: 0 for no effect and ±100 for the full control effect
Target sequence (P21728 whole entry, looked up): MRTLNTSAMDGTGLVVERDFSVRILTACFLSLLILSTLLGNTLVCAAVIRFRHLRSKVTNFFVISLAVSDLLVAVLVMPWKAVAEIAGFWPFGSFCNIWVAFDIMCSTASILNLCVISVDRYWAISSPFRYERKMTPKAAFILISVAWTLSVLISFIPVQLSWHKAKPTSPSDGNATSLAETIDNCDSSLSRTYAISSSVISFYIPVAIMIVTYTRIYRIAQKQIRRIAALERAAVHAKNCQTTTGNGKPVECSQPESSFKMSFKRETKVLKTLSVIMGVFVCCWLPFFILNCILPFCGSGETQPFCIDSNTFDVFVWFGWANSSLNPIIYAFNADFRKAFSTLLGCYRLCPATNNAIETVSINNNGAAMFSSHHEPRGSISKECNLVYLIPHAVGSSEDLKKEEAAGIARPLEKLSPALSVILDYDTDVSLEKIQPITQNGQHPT
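Allosteric or orthosteric antagonism assessed as attenuation of the calcium response to EC80 dopamine, added 180 s after compound, in induced HEK293 Trex D1 cells loaded with no-wash calcium dye.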
D1 potentiator: enhances dopamine response at the human D1 receptor. HEK293 TREx D1 cells, calcium flux, dopamine EC20 potentiation. potentiation, % at 10 µM. hit rate 0.036% among 360,000. AID 504651; in the data active = potentiation above about 30%; note: 0% is about no effect
TRHR PAM: TRH receptor (human) allosteric enhancement; TRHR cells, fluo-8 calcium fluorescence, EC20 TRH enhancement; P34981; hit rate 0.66% among 360,000; enhancement, % at 2 µM; AID 493056; in the data active = enhancement above about 30%; note: 0% is about no effect
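TRHR-expressing cells loaded with fluo-8 calcium dye were read kinetically (ex 480/em 530) during compound addition, then stimulated with an EC20 of TRH (10 nM final). Enhancement of the Gq-mediated intracellular calcium response was scored.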
D1 ag: agonists of human D1 dopamine receptor; hit rate 1% among 360,000; P21728; HEK293 T-REx D1 cells, calcium flux, agonist mode; activation, % at 2 µM; note: 0% is about no effect
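Tetracycline-induced HEK293 TREx D1 cells, force-coupled to calcium signalling, were dye-loaded with a no-wash calcium kit. Compound was pin-added after a 10 s baseline. Fluorescence was read kinetically at 1 cycle/s for 180 s, with calcium rises flagged as agonism.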
Starred values were filed as active, the others as inactive. Cut-off read from the data, not from the text of the source, unless noted: active = activation above about 30%; inactive = the rest.

Results for O=C(Cn1cnc2ccccc21)Nc1ccc2c(c1)OCCCO2 ?
TRHR agonist: 3; D1 antag: -28; D1 potentiator: -9; TRHR PAM: -6; D1 ag: 4

Results for O=C(CCN1C(=O)c2cccc3cccc(c23)C1=O)N1CCN(Cc2ccc3c(c2)OCO3)CC1 ?
TRHR agonist: -1; D1 antag: -30*; D1 potentiator: 5; TRHR PAM: -4; D1 ag: 0

What do the screens show for `NNC(=O)CNC(c1ccccc1)c1cc(Br)ccc1NC(=O)c1ccc(Br)cc1` (centres undefined)?
TRHR agonist: -1; D1 antag: 3; D1 potentiator: -8; TRHR PAM: 3; D1 ag: 17

Results for Cn1ccc2c(OCC(=O)Nc3ccc(OC(F)(F)F)cc3)cccc2c1=O ?
TRHR agonist: 0; D1 potentiator: -3; TRHR PAM: 1; D1 ag: -2

Results for CCn1ccc2cc(S(=O)(=O)N3CCC(C(=O)NCc4ccc(F)cc4)CC3)ccc21 ?
TRHR agonist: 0; D1 antag: -11; D1 potentiator: 2; TRHR PAM: -4; D1 ag: 6

Results for N#Cc1cc(N)c(Nc2ccccc2)cc1C#N ?
TRHR agonist: -1; D1 antag: -41*; D1 potentiator: -11; TRHR PAM: -13; D1 ag: 10

What do the screens show for `Cc1ccccc1C(=O)NC1CCN(Cc2nnnn2CCc2ccccc2)CC1`?
TRHR agonist: 1; D1 antag: -7; D1 potentiator: -1; TRHR PAM: -2; D1 ag: 0

What do the screens show for `Oc1ccc(Cl)cc1Cc1cc(Cl)ccc1O`?
TRHR agonist: -2; D1 antag: 33; D1 potentiator: 13; TRHR PAM: -2; D1 ag: 111*

What do the screens show for `Cc1ccccc1C(=O)NC1CCN(Cc2ccccc2)CC1`?
TRHR agonist: 1; D1 antag: -33*; D1 potentiator: -7; TRHR PAM: -4; D1 ag: 1

What do the screens show for `CC(C)NCC(O)COCc1ccc(Cl)cc1` (centres undefined)?
TRHR agonist: 1; D1 antag: 4; D1 potentiator: -2; TRHR PAM: 3; D1 ag: 1

What do the screens show for `NS(=O)(=O)c1ccc(NC(=O)Nc2cccc(Cl)c2)cc1`?
TRHR agonist: -4; D1 antag: -32*; D1 potentiator: -10; TRHR PAM: 3; D1 ag: 1

What do the screens show for `Cc1nc(=O)c(-c2ccccc2)c(C)n1CCO`?
TRHR agonist: 0; D1 antag: -37*; D1 potentiator: -4; TRHR PAM: -1; D1 ag: 1

What do the screens show for `CCn1ncc(/C=N/NC(=O)c2ccc3c(c2)OCO3)c1C`?
TRHR agonist: 1; D1 antag: -74*; D1 potentiator: -4; TRHR PAM: 3; D1 ag: 1

Results for Cc1cccc(C(C)(C)C)c1OCCOCCN1CCCC1 ?
TRHR agonist: 0; D1 antag: -7; D1 potentiator: 8; TRHR PAM: 4; D1 ag: 5

What do the screens show for `Cc1ccc(CC(=O)Nc2ccc([N+](=O)[O-])cc2C)cc1`?
TRHR agonist: -1; D1 antag: -41*; D1 potentiator: -5; TRHR PAM: 6; D1 ag: 11

Results for NC(=O)CSc1nc2c(sc(=S)n2-c2ccccc2)c(=O)[nH]1 ?
TRHR agonist: 0; D1 antag: -38*; D1 potentiator: 0; TRHR PAM: 7; D1 ag: 0

What do the screens show for `Cc1ccccc1NC(=O)NCCCN1CCN(c2ccccc2F)CC1`?
TRHR agonist: 0; D1 antag: -82*; D1 potentiator: -5; TRHR PAM: 5; D1 ag: 9

How did CCOc1ccc(NC(=O)CN(Cc2ccccc2)S(=O)(=O)c2ccc3nc(C)sc3c2)cc1 do in these assays?
TRHR agonist: 1; D1 antag: 0; D1 potentiator: -6; TRHR PAM: -2; D1 ag: 1

Results for O=C(CNC(=O)Cc1ccccc1)NCC(=O)OCc1ccc(C(=O)c2ccccc2)cc1 ?
TRHR agonist: -1; D1 antag: -63*; D1 potentiator: 1; TRHR PAM: -5; D1 ag: 4

Results for Cc1ccccc1OCC(=O)Nc1ccc2c(c1)Cc1ccccc1-2 ?
TRHR agonist: -1; D1 antag: -24; D1 potentiator: -2; TRHR PAM: 5; D1 ag: 6

Results for Cc1ccc(S(=O)(=O)N2CCOCC2)cc1C(=O)Nc1c(C)n(C)n(-c2ccccc2)c1=O ?
TRHR agonist: 1; D1 antag: -1; D1 potentiator: 4; TRHR PAM: -7; D1 ag: 2

How did Oc1ccc(/C=C/c2ccc3ccccc3n2)cc1 do in these assays?
TRHR agonist: 0; D1 antag: 9; D1 potentiator: -5; TRHR PAM: 1; D1 ag: 2

How did CCCCOc1ccc(CONS(=O)(=O)c2ccc(NC(C)=O)cc2)cc1Cl do in these assays?
TRHR agonist: 2; D1 antag: -11; D1 potentiator: -6; TRHR PAM: 2; D1 ag: 136*

Results for O=C(OC1CCCCC1=O)c1ccc(S(=O)(=O)Nc2ccccc2)cc1 (centres undefined) ?
TRHR agonist: 1; D1 antag: -10; D1 potentiator: 2; TRHR PAM: 13; D1 ag: 35*

What do the screens show for `Cc1cccc(N2CCN(C(=O)CCN3C(=O)C4C5C=CC(C5)C4C3=O)CC2C)c1` (centres undefined)?
TRHR agonist: 0; D1 antag: -21; D1 potentiator: 1; TRHR PAM: -5; D1 ag: 1

Results for O=S(=O)(c1ccc2ccccc2c1)N1CCC(c2nc(-c3ccncc3)no2)CC1 ?
TRHR agonist: 1; D1 antag: -35*; D1 potentiator: 0; TRHR PAM: -4; D1 ag: 2

How did Cc1c(CCC(=O)O)c(=O)oc2cc3occ(-c4ccc(Br)cc4)c3cc12 do in these assays?
TRHR agonist: 0; D1 antag: 9; D1 potentiator: 3; TRHR PAM: 0; D1 ag: 1

How did CC(=O)Nc1nonc1-c1nnc(SCC(=O)Nc2ccc(C)c(Cl)c2)n1C do in these assays?
TRHR agonist: -1; D1 antag: -8; D1 potentiator: 0; TRHR PAM: 11; D1 ag: -1

Results for CCOC(=O)c1oc2ccc(Cl)cc2c1NC(C)=O ?
TRHR agonist: 0; D1 antag: 1; D1 potentiator: 5; TRHR PAM: 5; D1 ag: 1
